# Results: the supplement of paper PMC10849652
# For some of these results: The full data set covers some 7,900 targets. This sample favours those with a hit. For some of these results: About 0.6% of all pairs of compound and target were hits. A number with no mark means an inactive call. For some of these results: Of roughly 8,800 targets only a part is listed; those with a hit were picked by preference. For some of these results: About 0.5% of all pairs of compound and target were hits.
# Columns and labels:
# [1] = compound: C1=CC=C(C=C1)[C@H](COC2=CC3=C(C=C2)NC(=O)N3)NC(=O)C4=CC=CN(C4=O)CC5=CC(=C(C=C5)F)F; experiment: log2 fold change, soluble protein after heating vs DMSO (PISA); higher = thermal stabilisation; K562 cells, 10 uM, 30 min; active = over 0.2 and 3.5 SD of the protein, either way, in both replicates (recomputed)
# Method in brief: (§1)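 Aliquots of K562 cells (2×10^6 cells/mL) treated with 10 μM compound for 30 min were heated for 3 min over 48°C-58°C. After pooling and extraction in PBS with 0.5% NP-40 at 4°C, soluble protein from a 21,000xg, 90 min spin was quantified by TMTpro 16plex LC-MS/MS with channel sums equalised. Thermal stability is expressed against control samples, from duplicates, as a log2 fold change.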
# [2] = compound: CC1=C(SC2=C1C(=N[C@H](C3=NN=C(N32)C)CC(=O)N)C4=CC=C(C=C4)Cl)C; experiment: as above
# Method in brief: as §1
# [3] = compound: CC1=C2C(=CC=C1)N=C(N(C2=O)C3=CC=CC=C3C)CN4C=NC5=C(N=CN=C54)N; experiment: as above
# Method in brief: as §1
# [4] = compound: Cc1sc2c(c1C)C(c1ccc(Cl)cc1)=N[C@@H](CC(=O)OC(C)(C)C)c1nnc(C)n1-2; experiment: as above
# Method in brief: as §1
# [5] = compound: c1ccc([C@@H]2C[C@H]2NC2CCNCC2)cc1; experiment: as above
# Method in brief: as §1
# [6] = compound: c1ccc([C@@H]2C[C@H]2NC2CCNCC2)cc1; experiment: log2 fold change, soluble protein after heating vs DMSO (PISA); higher = thermal stabilisation; K562 lysate, 10 uM; active = over 0.2 and 3.5 SD of the protein, either way, in both replicates (recomputed)
# Method in brief: (§2)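 Pellets of K562 cells were dounce-homogenised in PBS pH 7.4 with 1 mM MgCl2, and the crude extract was held at 1 mg/mL protein for a 30 min treatment with 10 μM compound. Aliquots were heated for 3 min over 48°C-58°C and pooled before NP-40 was added to 0.5% at 4°C. The supernatant from 21,000xg for 90 min was quantified by TMTpro 16plex LC-MS/MS with channel sums equalised. Values are reported from duplicates as log-two fold change in thermal stability relative to solvent controls.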
# [7] = compound: C1=CC=C(C=C1)[C@H](COC2=CC3=C(C=C2)NC(=O)N3)NC(=O)C4=CC=CN(C4=O)CC5=CC(=C(C=C5)F)F; experiment: as above
# Method in brief: as §2
# [8] = compound: CC1=C(SC2=C1C(=N[C@H](C3=NN=C(N32)C)CC(=O)N)C4=CC=C(C=C4)Cl)C; experiment: as above
# Method in brief: as §2
# [9] = compound: Cc1sc2c(c1C)C(c1ccc(Cl)cc1)=N[C@@H](CC(=O)OC(C)(C)C)c1nnc(C)n1-2; experiment: as above
# Method in brief: as §2
# [10] = compound: CC1=C2C(=CC=C1)N=C(N(C2=O)C3=CC=CC=C3C)CN4C=NC5=C(N=CN=C54)N; experiment: as above
# Method in brief: as §2
# UniProt Q8N567, sequence (Q8N567 whole entry, looked up): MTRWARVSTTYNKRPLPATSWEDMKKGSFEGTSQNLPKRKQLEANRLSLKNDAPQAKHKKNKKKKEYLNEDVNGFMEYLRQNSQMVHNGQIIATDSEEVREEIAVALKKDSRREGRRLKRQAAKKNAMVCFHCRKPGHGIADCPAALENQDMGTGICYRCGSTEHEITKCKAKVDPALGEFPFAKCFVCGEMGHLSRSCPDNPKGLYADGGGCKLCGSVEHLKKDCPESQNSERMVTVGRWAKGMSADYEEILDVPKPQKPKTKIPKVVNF
# UniProt Q8NB15, sequence (Q8NB15 whole entry, looked up): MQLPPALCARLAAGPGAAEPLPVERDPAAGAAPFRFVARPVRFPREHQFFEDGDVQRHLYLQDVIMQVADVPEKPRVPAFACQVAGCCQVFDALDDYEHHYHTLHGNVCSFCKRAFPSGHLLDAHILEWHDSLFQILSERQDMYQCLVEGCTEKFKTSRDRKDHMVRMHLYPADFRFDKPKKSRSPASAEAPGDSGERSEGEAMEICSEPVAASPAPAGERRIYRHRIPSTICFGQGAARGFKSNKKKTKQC
# UniProt Q13686, sequence (Q13686 whole entry, looked up): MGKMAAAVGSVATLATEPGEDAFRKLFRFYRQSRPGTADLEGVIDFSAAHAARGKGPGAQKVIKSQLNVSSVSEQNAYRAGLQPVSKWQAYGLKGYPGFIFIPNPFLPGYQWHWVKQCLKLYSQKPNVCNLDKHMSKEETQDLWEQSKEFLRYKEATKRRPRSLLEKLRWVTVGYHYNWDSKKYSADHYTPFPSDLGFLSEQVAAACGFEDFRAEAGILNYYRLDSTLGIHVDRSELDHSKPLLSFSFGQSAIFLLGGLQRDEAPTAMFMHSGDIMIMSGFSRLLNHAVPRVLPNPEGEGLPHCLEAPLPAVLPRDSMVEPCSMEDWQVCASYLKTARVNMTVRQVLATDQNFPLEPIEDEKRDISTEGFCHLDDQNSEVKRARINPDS
# UniProt Q9BQI0, sequence (Q9BQI0 whole entry, looked up): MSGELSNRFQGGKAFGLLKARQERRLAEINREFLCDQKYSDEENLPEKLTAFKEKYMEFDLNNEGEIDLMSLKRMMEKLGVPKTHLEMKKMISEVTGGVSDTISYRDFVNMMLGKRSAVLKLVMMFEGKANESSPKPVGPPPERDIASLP
# UniProt Q9BVK2, sequence (Q9BVK2 whole entry, looked up): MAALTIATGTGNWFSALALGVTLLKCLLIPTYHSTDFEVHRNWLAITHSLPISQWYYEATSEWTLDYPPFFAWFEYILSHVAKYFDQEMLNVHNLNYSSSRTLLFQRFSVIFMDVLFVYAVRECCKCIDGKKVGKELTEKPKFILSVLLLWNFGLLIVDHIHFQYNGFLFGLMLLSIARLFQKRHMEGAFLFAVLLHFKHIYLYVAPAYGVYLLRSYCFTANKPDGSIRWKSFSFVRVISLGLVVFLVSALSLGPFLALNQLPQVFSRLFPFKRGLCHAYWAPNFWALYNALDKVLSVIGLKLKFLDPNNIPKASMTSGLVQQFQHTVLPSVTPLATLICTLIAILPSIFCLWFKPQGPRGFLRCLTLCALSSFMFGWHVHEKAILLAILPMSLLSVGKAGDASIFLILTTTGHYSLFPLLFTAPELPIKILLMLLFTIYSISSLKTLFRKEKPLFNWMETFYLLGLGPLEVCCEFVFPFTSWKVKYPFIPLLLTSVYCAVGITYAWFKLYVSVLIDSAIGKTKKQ
# UniProt P27348, sequence (P27348 whole entry, looked up): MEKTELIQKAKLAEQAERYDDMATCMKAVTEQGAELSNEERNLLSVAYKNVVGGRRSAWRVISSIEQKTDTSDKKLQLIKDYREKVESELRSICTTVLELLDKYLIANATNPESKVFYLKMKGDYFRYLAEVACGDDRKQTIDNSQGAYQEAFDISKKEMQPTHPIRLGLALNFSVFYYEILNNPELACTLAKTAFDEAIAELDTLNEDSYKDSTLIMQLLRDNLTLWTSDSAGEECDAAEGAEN
# UniProt O95870, sequence (O95870 whole entry, looked up): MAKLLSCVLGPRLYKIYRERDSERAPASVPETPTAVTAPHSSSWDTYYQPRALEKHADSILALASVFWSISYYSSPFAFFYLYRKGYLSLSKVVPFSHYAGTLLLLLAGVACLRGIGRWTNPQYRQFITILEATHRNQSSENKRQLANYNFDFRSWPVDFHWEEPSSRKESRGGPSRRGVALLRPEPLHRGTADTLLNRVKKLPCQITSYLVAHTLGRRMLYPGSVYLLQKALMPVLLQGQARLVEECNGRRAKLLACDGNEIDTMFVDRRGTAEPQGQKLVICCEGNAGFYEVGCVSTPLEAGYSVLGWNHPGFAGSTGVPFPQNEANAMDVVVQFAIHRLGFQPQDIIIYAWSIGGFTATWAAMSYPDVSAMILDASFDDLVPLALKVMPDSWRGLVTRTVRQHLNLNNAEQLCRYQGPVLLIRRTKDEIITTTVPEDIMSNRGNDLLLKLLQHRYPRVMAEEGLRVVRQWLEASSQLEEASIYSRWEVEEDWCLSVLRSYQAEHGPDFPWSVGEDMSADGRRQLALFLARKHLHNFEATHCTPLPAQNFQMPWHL
# UniProt Q96EC8, sequence (Q96EC8 whole entry, looked up): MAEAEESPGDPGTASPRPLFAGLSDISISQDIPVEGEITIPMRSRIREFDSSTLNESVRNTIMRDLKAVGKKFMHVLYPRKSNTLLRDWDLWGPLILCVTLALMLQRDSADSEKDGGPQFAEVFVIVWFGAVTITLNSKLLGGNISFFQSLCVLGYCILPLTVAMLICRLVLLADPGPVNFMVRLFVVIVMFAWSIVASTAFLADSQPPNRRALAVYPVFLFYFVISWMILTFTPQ
# UniProt Q969S3, sequence (Q969S3 whole entry, looked up): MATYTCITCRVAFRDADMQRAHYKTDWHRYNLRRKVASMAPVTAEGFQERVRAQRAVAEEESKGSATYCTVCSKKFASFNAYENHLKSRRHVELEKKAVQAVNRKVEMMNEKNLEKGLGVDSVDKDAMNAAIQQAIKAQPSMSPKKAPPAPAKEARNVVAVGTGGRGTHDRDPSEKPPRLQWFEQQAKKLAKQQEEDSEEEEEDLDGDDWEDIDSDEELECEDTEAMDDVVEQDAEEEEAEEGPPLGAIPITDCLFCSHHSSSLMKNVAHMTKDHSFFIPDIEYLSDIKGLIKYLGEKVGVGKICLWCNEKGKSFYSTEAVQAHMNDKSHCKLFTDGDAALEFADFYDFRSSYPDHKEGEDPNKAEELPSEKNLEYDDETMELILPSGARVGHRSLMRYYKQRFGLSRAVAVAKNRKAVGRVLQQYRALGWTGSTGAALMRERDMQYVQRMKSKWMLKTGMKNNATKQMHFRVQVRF
# UniProt Q9BTT0, sequence (Q9BTT0 whole entry, looked up): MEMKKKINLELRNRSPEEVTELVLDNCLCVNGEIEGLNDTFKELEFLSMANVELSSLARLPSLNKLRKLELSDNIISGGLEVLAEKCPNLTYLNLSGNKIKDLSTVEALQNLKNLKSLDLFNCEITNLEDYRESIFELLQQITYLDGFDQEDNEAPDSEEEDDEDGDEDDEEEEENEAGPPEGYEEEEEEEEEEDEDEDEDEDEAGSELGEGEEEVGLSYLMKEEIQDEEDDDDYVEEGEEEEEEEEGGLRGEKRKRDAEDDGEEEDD
# UniProt O00170, sequence (O00170 whole entry, looked up): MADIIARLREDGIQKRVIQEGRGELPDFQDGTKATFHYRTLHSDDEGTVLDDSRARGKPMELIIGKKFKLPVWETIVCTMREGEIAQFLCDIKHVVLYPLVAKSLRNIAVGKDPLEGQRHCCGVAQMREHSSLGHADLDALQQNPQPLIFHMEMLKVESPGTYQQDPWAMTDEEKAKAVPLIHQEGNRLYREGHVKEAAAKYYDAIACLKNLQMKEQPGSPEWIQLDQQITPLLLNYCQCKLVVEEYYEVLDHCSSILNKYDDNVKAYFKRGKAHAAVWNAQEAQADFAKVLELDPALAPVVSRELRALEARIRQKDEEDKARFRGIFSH
# UniProt O95218, sequence (O95218 whole entry, looked up): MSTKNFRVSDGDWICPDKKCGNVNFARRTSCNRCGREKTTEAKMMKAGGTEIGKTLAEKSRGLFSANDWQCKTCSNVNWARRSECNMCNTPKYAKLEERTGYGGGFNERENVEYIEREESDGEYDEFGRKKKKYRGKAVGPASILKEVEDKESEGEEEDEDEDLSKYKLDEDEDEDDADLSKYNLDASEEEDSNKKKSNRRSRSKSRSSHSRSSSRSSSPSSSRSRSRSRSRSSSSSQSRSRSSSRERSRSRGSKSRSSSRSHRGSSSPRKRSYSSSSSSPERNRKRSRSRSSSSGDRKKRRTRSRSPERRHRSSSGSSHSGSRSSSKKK
# UniProt Q8N302, sequence (Q8N302 whole entry, looked up): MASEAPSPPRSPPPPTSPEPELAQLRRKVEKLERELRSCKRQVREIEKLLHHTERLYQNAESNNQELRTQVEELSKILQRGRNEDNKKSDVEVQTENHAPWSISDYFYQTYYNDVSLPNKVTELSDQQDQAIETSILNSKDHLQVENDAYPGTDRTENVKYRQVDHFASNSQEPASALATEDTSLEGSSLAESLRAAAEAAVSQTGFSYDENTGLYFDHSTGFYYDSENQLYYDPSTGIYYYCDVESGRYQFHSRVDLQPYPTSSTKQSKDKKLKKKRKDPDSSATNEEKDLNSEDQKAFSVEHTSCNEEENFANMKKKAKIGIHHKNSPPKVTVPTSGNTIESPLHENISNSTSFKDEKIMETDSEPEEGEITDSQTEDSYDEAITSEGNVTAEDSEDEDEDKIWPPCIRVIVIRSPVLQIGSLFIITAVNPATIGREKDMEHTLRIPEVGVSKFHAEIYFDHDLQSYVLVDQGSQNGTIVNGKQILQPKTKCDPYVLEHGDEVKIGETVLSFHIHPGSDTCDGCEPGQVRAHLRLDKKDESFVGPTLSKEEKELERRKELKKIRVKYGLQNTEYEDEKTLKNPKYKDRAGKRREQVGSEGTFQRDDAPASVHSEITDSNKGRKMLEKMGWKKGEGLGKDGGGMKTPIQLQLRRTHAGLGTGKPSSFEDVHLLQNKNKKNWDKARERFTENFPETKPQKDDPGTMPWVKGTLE
# UniProt P14621, sequence (P14621 whole entry, looked up): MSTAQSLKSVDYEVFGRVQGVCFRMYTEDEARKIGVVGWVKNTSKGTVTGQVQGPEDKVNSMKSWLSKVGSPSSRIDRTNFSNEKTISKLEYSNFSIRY
target,measurement,setting,value
ZNF217 (UniProt O75362),log2 fold change,[1],-0.017
same,log2 fold change,[2],0.048
same,log2 fold change,[3],0.163
same,log2 fold change,[4],-0.003
same,log2 fold change,[5],0.306 (active)
"ACAT1, A0A5F9ZHJ0",log2 fold change,[6],-0.06
ANKRD30A (UniProt Q9BXX3),log2 fold change,[7],-0.04
same,log2 fold change,[8],-0.051
same,log2 fold change,[9],-0.03
same,log2 fold change,[6],0.064
ALDH3A1 (UniProt P30838),log2 fold change,[9],-0.209
same,log2 fold change,[6],-0.339
AIP (UniProt O00170),log2 fold change,[7],0.012
same,log2 fold change,[8],-0.023
same,log2 fold change,[10],-0.006
same,log2 fold change,[9],0.025
same,log2 fold change,[6],0.125
AGGF1 (UniProt Q8N302),log2 fold change,[7],0.042
same,log2 fold change,[8],0.049
same,log2 fold change,[10],0.024
same,log2 fold change,[6],-0.149
ZNF511 isoform 1 (UniProt Q8NB15),log2 fold change,[1],-0.015
same,log2 fold change,[2],-0.128
same,log2 fold change,[3],0.064
same,log2 fold change,[4],-0.123
same,log2 fold change,[5],0.102
YWHAQ (UniProt P27348),log2 fold change,[1],-0.031
same,log2 fold change,[2],0.009
same,log2 fold change,[3],-0.152
same,log2 fold change,[4],-0.089
same,log2 fold change,[5],-0.083
ZNF622 (UniProt Q969S3),log2 fold change,[1],-0.028
same,log2 fold change,[2],0.033
same,log2 fold change,[3],0.073
same,log2 fold change,[4],-0.016
same,log2 fold change,[5],-0.049
ZMYM1 (UniProt Q5SVZ6),log2 fold change,[1],0.077
same,log2 fold change,[2],0.082
same,log2 fold change,[3],-0.144
same,log2 fold change,[4],-0.012
same,log2 fold change,[5],-0.011
ALG13 isoform 2 (UniProt Q9NP73),log2 fold change,[6],-0.109
YY1 (UniProt P25490),log2 fold change,[1],0.013
same,log2 fold change,[2],-0.006
same,log2 fold change,[3],-0.033
same,log2 fold change,[4],-0.015
same,log2 fold change,[5],0.084
ACVR1 (UniProt Q04771),log2 fold change,[7],-0.052
same,log2 fold change,[8],-0.055
same,log2 fold change,[9],-0.102
same,log2 fold change,[6],-0.126
ACYP2 (UniProt P14621),log2 fold change,[7],-0.061
same,log2 fold change,[8],-0.032
same,log2 fold change,[10],0.011
same,log2 fold change,[6],0.118
ALDH18A1 isoform 2 (UniProt P54886),log2 fold change,[10],0.229
same,log2 fold change,[9],-0.068
AIF1L (UniProt Q9BQI0),log2 fold change,[7],0.072
same,log2 fold change,[8],-0.031
same,log2 fold change,[9],0.049
same,log2 fold change,[6],-0.022
ZNF239 (UniProt Q16600),log2 fold change,[1],-0.17
same,log2 fold change,[2],-0.151
same,log2 fold change,[3],-0.06
same,log2 fold change,[4],-0.082
same,log2 fold change,[5],0.06
ZCCHC9 (UniProt Q8N567),log2 fold change,[1],0.173
same,log2 fold change,[2],-0.074
same,log2 fold change,[3],-0.202
same,log2 fold change,[4],0.222
same,log2 fold change,[5],0.023
AMDHD2 (UniProt Q9Y303),log2 fold change,[10],0.039
same,log2 fold change,[6],0.095
YIPF6 (UniProt Q96EC8),log2 fold change,[1],0.062
same,log2 fold change,[2],-0.04
same,log2 fold change,[3],0.114
same,log2 fold change,[4],0.103
same,log2 fold change,[5],0.015
ZRANB2 (UniProt O95218),log2 fold change,[1],-0.002
same,log2 fold change,[2],-0.073
same,log2 fold change,[3],-0.07
same,log2 fold change,[4],0.021
same,log2 fold change,[5],0.093
ALKBH1 (UniProt Q13686),log2 fold change,[10],-0.036
same,log2 fold change,[9],-0.001
same,log2 fold change,[6],0.051
AP3D1 isoform 2 (UniProt O14617),log2 fold change,[10],-0.009
same,log2 fold change,[6],0.061
AP5B1 (UniProt Q2VPB7),log2 fold change,[7],0.079
same,log2 fold change,[8],-0.023
same,log2 fold change,[9],-0.044
same,log2 fold change,[6],-0.003
ACLY isoform 2 (UniProt P53396),log2 fold change,[7],0.099
same,log2 fold change,[8],-0.01
same,log2 fold change,[10],0.023
same,log2 fold change,[6],-0.325
ALG8 (UniProt Q9BVK2),log2 fold change,[7],0.034
same,log2 fold change,[8],0.001
same,log2 fold change,[10],0.059
same,log2 fold change,[9],-0.013
same,log2 fold change,[6],-0.008
ANP32E isoform 3 (UniProt Q9BTT0),log2 fold change,[7],0.003
same,log2 fold change,[8],0.09
same,log2 fold change,[10],0.015
same,log2 fold change,[6],-0.39
ABHD16A (UniProt O95870),log2 fold change,[7],-0.011
same,log2 fold change,[8],0.008
same,log2 fold change,[10],0.07
same,log2 fold change,[9],0.059
same,log2 fold change,[6],0.028
ZC3HC1 (UniProt Q86WB0),log2 fold change,[1],-0.091
same,log2 fold change,[2],0.07
same,log2 fold change,[3],0.1
same,log2 fold change,[4],-0.032
same,log2 fold change,[5],-0.018
